# Calls of active or inactive are those of the source.
# Columns and labels:
# [1] = test system: Human papillomavirus type 1a protein E7 (residues 44-93); assay: small molecules binding HPV E7 44-93 – biochemical, small-molecule microarray, residues 44-93, 635 nm fluorescence, primary screen (AID 1108); conditions: fluorescence 635 nm, higher = more signal;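 also: E7 fragment applied at 1 µg/mL in TBST for 1 h at 4 C; score combines spot fluorescence with its signal to noise ratio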
# [2] = hepatitis C replication reporter changes, two-sided – Huh7 cells, luciferase reporter, HCV replication inhibitor project, primary screen (AID 1109); conditions: Huh7 HCV replicon luciferase reporter, 48 h; higher = more signal;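 also: huh7 hepatoma cells harbouring a luciferase neomycin HCV replicon reporter; luciferase luminescence as measure of HCV replicon replication; test concentration not given here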
# [3] = target: Left-right determination factor 2 (Homo sapiens) (UniProt O00292); assay: small molecules binding LEFTY2 protein – biochemical, small-molecule microarray, 635 nm fluorescence scan, primary screen (AID 1110); conditions: higher = more signal
# Sequence of Left-right determination factor 2 (Homo sapiens) (O00292 whole entry, looked up): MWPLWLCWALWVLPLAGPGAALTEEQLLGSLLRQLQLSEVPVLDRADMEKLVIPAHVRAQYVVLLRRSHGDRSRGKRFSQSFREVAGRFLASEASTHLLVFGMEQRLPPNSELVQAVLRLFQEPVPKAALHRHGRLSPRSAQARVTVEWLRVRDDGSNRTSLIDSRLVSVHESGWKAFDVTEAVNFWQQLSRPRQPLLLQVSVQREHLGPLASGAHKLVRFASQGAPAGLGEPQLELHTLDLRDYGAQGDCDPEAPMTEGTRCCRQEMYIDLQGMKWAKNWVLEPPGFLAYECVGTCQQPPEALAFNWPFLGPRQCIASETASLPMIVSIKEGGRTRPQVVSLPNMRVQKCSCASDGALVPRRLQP
# [4] = target: Calmodulin-1 (Homo sapiens) (UniProt P0DP23); assay: small molecules binding calmodulin-1 with EGTA – biochemical, small-molecule microarray, Cy5-labelled CALM1, profiling panel (AID 1111); conditions: Cy5-CALM1 binding fluorescence, higher = more signal;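 also: labelled calmodulin applied in Tris saline Tween buffer holding calcium plus EGTA and DTT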
# [5] = target: Calmodulin-1 (Homo sapiens) (UniProt P0DP23); assay: small molecules binding Ca-loaded calmodulin-1 – biochemical, small-molecule microarray, Cy5-labelled CALM1, plus calcium, artefact control for SMM control-protein annotation, profiling panel (AID 1112); conditions: Cy5-CALM1 binding fluorescence, higher = more signal;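 also: score merges spot fluorescence with signal to noise from triplicate slides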
# [6] = probe aWnt5a binding to arrayed compounds – biochemical, biotinylated probe, 635/667 nm fluorescence, primary screen (AID 1113); conditions: small-molecule microarray, higher = more signal;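 also: score merges 667 nm fluorescence intensity with signal-to-noise per printed feature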
# [7] = probe aShh binding to arrayed compounds – biochemical, biotinylated probe, 635/667 nm fluorescence, primary screen (AID 1114); conditions: small-molecule microarray, higher = more signal;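 also: probe is biotin-labelled aShh protein from a stem cell growth factor screen; measures binding of labelled protein to compounds printed on the slide; score merges feature fluorescence at 667 nm with signal-to-noise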
# [8] = probe aNog binding to arrayed compounds – biochemical, biotinylated probe, 635/667 nm fluorescence, primary screen (AID 1115); conditions: small-molecule microarray, higher = more signal;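 also: probe is biotinylated aNog protein used at 0.15 µg/mL for 1 h at 4 C; z-score combines 667 nm fluorescence of each spot with its signal to noise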
# [9] = target: Torsin-1A-interacting protein 1 (Homo sapiens) (UniProt Q5JTV8); assay: compound microarray binding of lysate hLAP1 – cell lysate, small-molecule microarray, COS7 lysate, 635/667 nm fluorescence, primary screen (AID 1116); conditions: 635 nm fluorescence, higher = more signal
# Sequence of Torsin-1A-interacting protein 1 (Homo sapiens) (Q5JTV8 whole entry, looked up): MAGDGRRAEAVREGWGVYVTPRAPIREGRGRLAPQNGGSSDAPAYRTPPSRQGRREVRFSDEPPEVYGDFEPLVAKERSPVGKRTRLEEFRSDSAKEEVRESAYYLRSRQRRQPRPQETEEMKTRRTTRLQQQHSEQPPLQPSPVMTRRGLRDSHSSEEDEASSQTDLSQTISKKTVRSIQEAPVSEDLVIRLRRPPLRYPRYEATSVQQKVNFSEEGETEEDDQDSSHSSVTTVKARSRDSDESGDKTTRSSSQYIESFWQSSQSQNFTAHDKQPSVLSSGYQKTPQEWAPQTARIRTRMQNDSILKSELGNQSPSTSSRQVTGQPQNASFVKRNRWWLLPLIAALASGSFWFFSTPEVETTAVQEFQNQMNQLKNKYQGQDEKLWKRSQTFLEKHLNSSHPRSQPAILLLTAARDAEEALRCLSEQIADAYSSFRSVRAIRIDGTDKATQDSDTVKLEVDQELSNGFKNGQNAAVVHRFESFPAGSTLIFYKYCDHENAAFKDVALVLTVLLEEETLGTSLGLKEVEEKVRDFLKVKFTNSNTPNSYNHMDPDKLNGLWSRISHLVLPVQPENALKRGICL
# [10] = target: Alpha-bungarotoxin (Bungarus multicinctus) (UniProt P60615); assay: compounds binding labelled alpha-BTX control protein – biochemical, small-molecule microarray, Alexa647 label, 635/667 nm fluorescence, artefact control for SMM control protein annotation, profiling panel (AID 1117); conditions: alpha-BTX-A647 binding fluorescence, higher = more signal
# Sequence of Alpha-bungarotoxin (Bungarus multicinctus) (P60615 whole entry, looked up): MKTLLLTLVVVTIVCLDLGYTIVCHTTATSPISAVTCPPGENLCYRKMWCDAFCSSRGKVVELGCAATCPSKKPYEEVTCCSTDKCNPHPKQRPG
# Albumin (Bos taurus) = Albumin (Bos taurus) (UniProt P02769); assay: compounds binding labelled BSA control protein – biochemical, small-molecule microarray, Alexa647 label, 635/667 nm fluorescence, artefact control for SMM control protein annotation, profiling panel (AID 1118); conditions: BSA-A647 binding, fluorescence 635 nm, higher = more signal;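 also: score merges 667 nm emission intensity and signal-to-noise per printed compound spot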
# Sequence of Albumin (Bos taurus) (P02769 whole entry, looked up): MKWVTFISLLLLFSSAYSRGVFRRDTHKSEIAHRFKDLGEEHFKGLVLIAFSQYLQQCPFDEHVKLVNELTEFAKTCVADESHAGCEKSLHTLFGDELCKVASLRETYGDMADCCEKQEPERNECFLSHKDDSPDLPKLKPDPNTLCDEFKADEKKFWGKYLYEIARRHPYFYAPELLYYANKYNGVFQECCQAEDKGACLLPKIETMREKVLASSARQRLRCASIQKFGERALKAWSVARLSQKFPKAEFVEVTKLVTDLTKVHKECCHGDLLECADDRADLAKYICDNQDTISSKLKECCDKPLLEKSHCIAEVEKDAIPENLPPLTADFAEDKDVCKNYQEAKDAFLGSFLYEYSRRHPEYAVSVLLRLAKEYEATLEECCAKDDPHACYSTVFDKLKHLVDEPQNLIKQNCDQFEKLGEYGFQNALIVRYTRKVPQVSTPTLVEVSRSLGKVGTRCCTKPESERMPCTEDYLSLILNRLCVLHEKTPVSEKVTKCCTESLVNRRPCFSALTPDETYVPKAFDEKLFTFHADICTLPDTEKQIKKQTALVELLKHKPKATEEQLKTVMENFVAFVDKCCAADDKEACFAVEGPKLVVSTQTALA
# [11] = probe aXIP binding to arrayed compounds – biochemical, NeuroSMM set, 635/667 nm fluorescence, primary screen (AID 1119); conditions: small-molecule microarray, higher = more signal, called active from +8 up or from −8 down;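 also: probe is the protein aXip251-270 applied at 1 µg/mL to compound-printed slides; binding of probe to printed compounds measured as 667 nm fluorescence plus signal to noise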
# [12] = probe aNOTCH3 binding on compound microarray – biochemical, small-molecule microarray, 635/667 nm fluorescence, primary screen (AID 1120); conditions: higher = more signal;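 also: probe is a biotin-tagged antibody raised against NOTCH3 rather than NOTCH3 protein; score merges spot fluorescence near 667 nm with spot signal to noise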
# [13] = probe aNOTCH2 binding on compound microarray – biochemical, small-molecule microarray, 635/667 nm fluorescence, primary screen (AID 1121); conditions: higher = more signal;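 also: score merges feature fluorescence read at 667 nm with its signal to noise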
# [14] = target: Carbonic anhydrase 2 (Homo sapiens) (UniProt P00918); assay: compounds binding carbonic anhydrase 2 – biochemical, small-molecule microarray, Alexa647-labelled CAII, profiling panel (AID 1122); conditions: CAII-A647 binding fluorescence, higher = more signal
# [15] = COS7 lysate on small-molecule microarray, probe aHis, 635 nm (AID 1123); conditions: COS7 cell lysate, fluorescence, higher = more signal;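 also: z-score combines 667nm fluorescence intensity with signal-to-noise per printed compound spot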
# [16] = probe aLAP1 signal on lysate-treated microarray – cell lysate, small-molecule microarray, COS7 lysate, primary screen (AID 1124); conditions: probe aLAP1, fluorescence, higher = more signal;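 also: lysate comes from COS7 cells expressing LAP1 and is applied at 0.3 µg/mL; score merges spot fluorescence near 667 nm with signal-to-noise over triplicate slides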
# Sam68 (KHDRBS1) = assay: compounds binding KHDRBS1 protein – biochemical, small-molecule microarray, 635 nm fluorescence, primary screen (AID 1125); conditions: higher = more signal;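 also: score merges 667 nm channel intensity with signal to noise over triplicate slides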
# [17] = test system: Chordin-like protein 2 (CHRDL2); assay: compounds binding chordin-like 2 – biochemical, small-molecule microarray, 635 nm fluorescence, primary screen (AID 1126); conditions: fluorescence 635 nm, higher = more signal;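 also: printed compound slides probed with Chrdl2 protein at 4 µg/mL for 1 h at 4 C; score merges 667 nm emission intensity with signal to noise over three replicate slides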
# [18] = target: Concanavalin-A (Canavalia ensiformis) (UniProt P02866); assay: compounds binding concanavalin A lectin – biochemical, small-molecule microarray, Alexa647 label, 635 nm, artefact control for SMM control protein annotation, primary screen (AID 1127); conditions: ConA-A647 binding fluorescence, higher = more signal;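 also: z combines 667 nm emission intensity with signal-to-noise across three replicate slides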
# Sequence of Concanavalin-A (Canavalia ensiformis) (P02866 whole entry, looked up): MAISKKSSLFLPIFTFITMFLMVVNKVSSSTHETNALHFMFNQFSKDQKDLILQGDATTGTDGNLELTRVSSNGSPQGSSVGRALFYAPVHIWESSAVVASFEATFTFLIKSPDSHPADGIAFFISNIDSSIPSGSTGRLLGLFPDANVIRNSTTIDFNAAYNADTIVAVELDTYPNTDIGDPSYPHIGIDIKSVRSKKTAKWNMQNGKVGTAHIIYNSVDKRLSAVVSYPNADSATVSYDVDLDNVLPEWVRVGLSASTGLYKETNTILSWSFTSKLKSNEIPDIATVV
SMILES,composite z-score [1],z-score [2],composite z-score [3],composite z-score [4],composite z-score [5],composite z-score [6],composite z-score [7],composite z-score [8],composite z-score [9],composite z-score [10],composite z-score (Albumin (Bos taurus)),composite Z-score [11],composite z-score [12],composite z-score [13],composite z-score [14],composite z-score [15],composite z-score [16],composite z-score (Sam68 (KHDRBS1)),composite z-score [17],composite z-score [18]
Cc1ccc(S[C@]2(C(=O)NCCN3CCOCC3)CC(=O)N(Cc3ccccc3Cl)[C@@H]2c2ccc(CO)cc2I)cc1,0.772,-1.25,-1.45,0.0002,0.154,0.522,0.464,2.2,2.35,-0.903,0.243,0.555 (inactive),0.0226,0.584,0.805,2.75,1.49,0.653,-0.35,-0.763
CCOC(=O)C1=CC[C@@H](c2ccccc2F)N(S(=O)(=O)c2ccc(C)cc2)[C@H]1c1ccccc1,1.34,-1.43,0.364,0.509,-0.355,-0.0924,-0.0866,-0.473,0.292,0.42,0.437,-0.244 (inactive),0.103,0.0416,0.338,1.19,0.212,1.18,0.0943,0.83
COCCOC(=O)N1C(=O)[C@@]2(c3cc(C#CC4=CCCCC4)ccc31)[C@H](C(=O)Nc1nc3ccccc3s1)[C@H]1C(=O)O[C@H](c3ccccc3)[C@H](c3ccccc3)N1[C@@H]2c1ccc(O)cc1,1.39,-1.1,0.647,1.07,0.641,-0.15,-0.51,-0.483,0.666,0.42,0.817,2.58 (inactive),-0.0279,-0.166,0.661,1.68,0.61,1.31,0.408,1.18
CCOC(=O)C[C@H]1[C@H](OC(=O)c2cc3ccccc3oc2=O)[C@@H](NC(=O)c2ccccc2)c2cc(OCCCO)ccc2N1C(=O)c1ccccc1,0.119,-0.148,0.535,-0.0848,-0.782,-0.0718,0.0121,-0.108,0.203,0.139,-0.122,0.0916 (inactive),-0.0199,-0.147,-0.129,0.236,-0.155,0.64,0.498,0.535
CC(C)[Si](C#CCCCC#N)(O[C@H](c1ccccc1)c1cn(Cc2ccccc2)nn1)C(C)C,0.157,-0.147,-0.0465,-0.321,-0.458,-0.252,0.0469,0.111,0.439,-0.199,0.728,-0.535 (inactive),0.123,-0.174,0.249,0.691,0.272,1.16,0.568,0.536
C=CCC(OC(C)=O)[C@@H]1[C@@H](N(Cc2ccc(-c3ccccc3)cc2)C(=O)c2ccc(-c3ccccc3)cc2)c2cc(OCCCO)ccc2N1C(=O)c1ccc2ccccc2c1 (stereo not given in full),0.508,-0.415,-0.0379,0.493,0.839,-0.11,0.0141,-0.284,0.0403,-0.116,-0.186,-0.473 (inactive),-0.0208,-0.115,0.212,0.937,-0.129,0.352,0.0949,-0.38
CN(C)C(=O)[C@]1(CCC(=O)OC(C)(C)C)N=C(c2ccc(OCCCO)cc2)O[C@@H]1c1ccccc1CN=[N+]=[N-],1.44,-2.19,-0.502,2.31,0.392,0.26,0.4,1.13,2.9,1.81,1.01,-0.579 (inactive),0.0749,-0.0037,0.673,3.17,1.15,1.34,-1.24,1.12
COC(=O)C/C=C/C[C@]1(O)C(=O)N(C)c2ccccc21,0.0938,0.027,0.704,-1.34,-0.895,-0.122,-0.243,-0.252,0.194,0.766,-0.475,-0.571 (inactive),0.212,-0.099,0.273,0.401,0.111,0.241,0.934,-0.556
CCCC=C(CCC)[C@@H](NP(=O)(c1ccccc1)c1ccccc1)c1ccc(-c2ccccc2)cc1,1.23,-2.72,0.53,0.877,0.796,0.328,0.972,1.35,0.946,1.3,0.91,0.439 (inactive),0.36,0.0117,0.561,2.52,0.272,1.34,-0.465,1.09
CCCCCN1CC=CC23O[C@@H]4C=CCCOC(=O)C4[C@H]2C(=O)N(CCCCCCO)[C@@H]3C1=O (stereo not given in full),0.521,0.525,-0.287,-0.711,-0.533,-0.168,-0.0769,-0.316,0.564,-0.675,-0.587,0.976 (inactive),-0.252,-0.203,0.861,2.33,0.0488,0.0067,-0.856,-0.52
CCCC[C@@H](O)C1=C(COC)C[C@H]2C(=O)N(Cc3ccccc3)C(=O)[C@H]2[C@H]1CO,0.34,-0.655,0.568,-0.37,-0.359,0.0102,-0.345,0.116,0.515,0.516,0.232,-0.306 (inactive),-0.214,-0.0668,0.0793,0.368,0.263,0.651,0.293,0.455
CCOC(=O)C1=C[C@@H](c2ccccc2)N(S(=O)(=O)c2ccc(C)cc2)[C@H]1c1ccc(OC)cc1,0.796,-1.92,0.976,1.6,0.736,0.661,0.926,1.25,0.118,1.24,0.72,-0.0164 (inactive),0.815,0.493,0.614,1.71,0.755,1.32,-0.224,1.1

# From PubChem BioAssay
